Data taken from PubChem BioAssay (EPA / NIEHS).
Records with an inconclusive call do not appear. Active and inactive are the calls of the source. Rule for the calls, unless noted: active = hit-call score of the fitted dose curve at least 0.9, where 1 is the maximum; inactive = score below 0.9.

What was measured:
[1] = read-out: urokinase plasminogen activator (uPA), PLAU (gene 5328); assay: BSK_KF3CT_uPA: BioMAP Diversity Plus: KF3CT Assay for urokinase plasminogen activator (uPA) Biomarker Activity (AID 2283075); conditions: primary human keratinocytes with fibroblasts; actives raise or lower the signal
Procedure, shortened: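 Values derive from bidirectional fitting against DMSO controls. Keratinocyte/foreskin fibroblast co-cultures received chemical; 24 h later uPA was detected by ELISA, with SRB total-protein staining in parallel wells for overt cytotoxicity.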

[2] = read-out: CD40, CD40 (gene 958); assay: BSK_LPS_CD40: BioMAP Diversity Plus: LPS Assay for CD40 Biomarker Activity (AID 2283076); conditions: primary human HUVEC with PBMC; actives raise or lower the signal
Procedure, shortened: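 HUVEC plus PBMC co-culture stimulated with LPS; CD40 quantified by ELISA 24 h after compound dosing. Fitting was bidirectional relative to DMSO. SRB staining of parallel cultures flagged overt cytotoxicity.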

[3] = read-out: E-selectin (Homo sapiens) (UniProt P16581); assay: BSK_LPS_Eselectin: BioMAP Diversity Plus: LPS Assay for Eselectin Biomarker Activity (AID 2283077); conditions: primary human HUVEC with PBMC; actives raise or lower the signal
Procedure, shortened: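 Human umbilical vein endothelial cells co-cultured with PBMC under LPS stimulation; cell-surface E-selectin measured by ELISA 24 h after dosing. Change in either direction versus DMSO, with SRB total-protein staining in parallel cultures for cytotoxicity.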

[4] = read-out: Interleukin-8 (IL8), CXCL8 (gene 3576); assay: BSK_LPS_IL8: BioMAP Diversity Plus: LPS Assay for Interleukin-8 (IL8) Biomarker Activity (AID 2283078); conditions: primary human HUVEC with PBMC; actives raise or lower the signal
Procedure, shortened: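 Human umbilical vein endothelial cells co-cultured with PBMC, LPS-stimulated, exposed to compound for 24 h. IL-8 quantified by ELISA; fitted in both directions against DMSO, with SRB total-protein staining of parallel cultures for cytotoxicity.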

[5] = BSK_LPS_SRB: Viability Assessment in the BioMAP Diversity Plus: LPS Assay (AID 2283079); conditions: primary human HUVEC with PBMC;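 note: total protein by sulforhodamine B absorbance as a cytotoxicity measure; measured one day after compound addition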
Procedure, shortened: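 Co-culture of human umbilical vein endothelial cells and PBMC, read 24 h after dosing. Total protein by 0.1% SRB staining after 10% TCA fixation, absorbance at 560 nm; bidirectional fit against DMSO.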

[6] = read-out: Interleukin-1 alpha (IL1a), IL1A (gene 3552); assay: BSK_LPS_IL1a: BioMAP Diversity Plus: LPS Assay for Interleukin-1 alpha (IL1a) Biomarker Activity (AID 2283080); conditions: primary human HUVEC with PBMC; actives raise or lower the signal
Procedure, shortened: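 Human umbilical vein endothelial cells co-cultured with PBMC and stimulated with LPS; IL-1a measured by ELISA 24 h after dosing. Bidirectional fitting against DMSO; cytotoxicity checked by SRB staining in parallel cultures.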

[7] = read-out: Monocyte Chemoattractant Protein-1 (MCP1), CCL2 (gene 6347); assay: BSK_LPS_MCP1: BioMAP Diversity Plus: LPS Assay for Monocyte Chemoattractant Protein-1 (MCP1) Biomarker Activity (AID 2283081); conditions: primary human HUVEC with PBMC; actives raise or lower the signal
Procedure, shortened: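 Human umbilical vein endothelial cells co-cultured with PBMC, LPS-stimulated; secreted MCP-1 measured by ELISA 24 h after compound addition. Bidirectional curve fitting against DMSO baseline; SRB total-protein staining in parallel cultures for cytotoxicity.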

[8] = BSK_LPS_PGE2: BioMAP Diversity Plus: LPS Assay for Prostaglandin E2 (PGE2) Biomarker Activity (AID 2283082); conditions: primary human HUVEC with PBMC; actives raise or lower the signal
Procedure, shortened: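 Compounds were added to the LPS co-culture of endothelium and PBMC, and PGE2 was measured by ELISA after 24 h. Responses in either direction were fitted with DMSO as baseline.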

[9] = read-out: Macrophage colony-stimulating factor (MCSF), CSF1 (gene 1435); assay: BSK_LPS_MCSF: BioMAP Diversity Plus: LPS Assay for Macrophage colony-stimulating factor (MCSF) Biomarker Activity (AID 2283083); conditions: primary human HUVEC with PBMC; actives raise or lower the signal
Procedure, shortened: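 HUVEC–PBMC co-culture, M-CSF measured by ELISA 24 h after chemical dosing. Fitted in both directions relative to DMSO as negative control; overt cytotoxicity assessed by SRB total-protein staining in parallel cultures.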

[10] = read-out: Tumor necrosis factor (Homo sapiens) (UniProt P01375); assay: BSK_LPS_TNFa: BioMAP Diversity Plus: LPS Assay for Tumour Necrosis Factor alpha (TNFa) Biomarker Activity (AID 2283085); conditions: primary human HUVEC with PBMC; actives raise or lower the signal
Procedure, shortened: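 Cells (umbilical vein endothelium plus peripheral blood mononuclear cells) were dosed with chemical, incubated 24 h, then TNFa was quantified by ELISA; values derive from bidirectional fitting with DMSO as baseline.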

[11] = read-out: Vascular cell adhesion molecule 1 (VCAM1), VCAM1 (gene 7412); assay: BSK_LPS_VCAM1: BioMAP Diversity Plus: LPS Assay for Vascular cell adhesion molecule 1 (VCAM1) Biomarker Activity (AID 2283086); conditions: primary human HUVEC with PBMC; actives raise or lower the signal
Procedure, shortened: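 Cells are dosed in an LPS-stimulated endothelial/mononuclear co-culture and, after 24 h, VCAM-1 is quantified by ELISA. Activity in either direction is fitted relative to the DMSO negative control.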

[12] = read-out: CD38, CD38 (gene 952); assay: BSK_SAg_CD38: BioMAP Diversity Plus: SAg Assay for CD38 Biomarker Activity (AID 2283087); conditions: primary human HUVEC with PBMC; actives raise or lower the signal
Procedure, shortened: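 CD38 quantified by ELISA (fluorescence) in a superantigen-activated endothelial cell–PBMC co-culture at 24 h post-dose. Activity fitted in both directions relative to DMSO; parallel SRB and Alamar Blue cytotoxicity read-outs.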

[13] = read-out: CD69, CD69 (gene 969); assay: BSK_SAg_CD69: BioMAP Diversity Plus: SAg Assay for CD69 Biomarker Activity (AID 2283089); conditions: primary human HUVEC with PBMC; actives raise or lower the signal
Procedure, shortened: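 HUVEC co-cultured with PBMC were dosed with chemical, and CD69 was measured by ELISA with fluorescence read-out 24 h later. Bidirectional curve fitting used DMSO as negative control and activity baseline.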

[14] = read-out: Monocyte Chemoattractant Protein-1 (MCP1), CCL2 (gene 6347); assay: BSK_SAg_MCP1: BioMAP Diversity Plus: SAg Assay for Monocyte Chemoattractant Protein-1 (MCP1) Biomarker Activity (AID 2283090); conditions: primary human HUVEC with PBMC; actives raise or lower the signal
Procedure, shortened: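 Values derive from bidirectional fitting of ELISA-measured MCP1 against DMSO controls. Readings were taken 24 h after dosing human vascular endothelial cells co-cultured with peripheral blood mononuclear cells under superantigen stimulation.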

[15] = read-out: Monokine induced gamma interferon (MIG), CXCL9 (gene 4283); assay: BSK_SAg_MIG: BioMAP Diversity Plus: SAg Assay for Monokine induced gamma interferon (MIG) Biomarker Activity (AID 2283092); conditions: primary human HUVEC with PBMC; actives raise or lower the signal
Procedure, shortened: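 HUVEC plus human PBMC co-culture, chemicals dosed and MIG (CXCL9) quantified by ELISA at 24 h. Bidirectional curve fitting against DMSO as negative control and baseline, so both gain and loss of signal count as activity.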

[16] = BSK_SAg_PBMCCytotoxicity: PBMC Cytotoxicity Assessment in the BioMAP Diversity Plus: SAg Assay (AID 2283093); conditions: primary human HUVEC with PBMC;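 note: PBMC viability measured as Alamar Blue reduction fluorescence at 546/580 nm; fitted both ways against DMSO so a hit may be loss or gain of signal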
Procedure, shortened: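 Alamar Blue reduction (6 h, 546/580 nm) reports PBMC cytotoxicity after 90 h superantigen activation (SEB, TSST-1; 20 ng/mL final each) with 1 h compound pre-treatment. Gain or loss of signal fitted versus DMSO.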

[17] = read-out: Interleukin-8 (IL8), CXCL8 (gene 3576); assay: BSK_SAg_IL8: BioMAP Diversity Plus: SAg Assay for Interleukin-8 (IL8) Biomarker Activity (AID 2283094); conditions: primary human HUVEC with PBMC; actives raise or lower the signal
Procedure, shortened: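 Chemicals were dosed onto a human endothelial–PBMC co-culture, and IL-8 was quantified by ELISA after 24 h. Both increases and decreases were fitted relative to DMSO.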

[18] = BSK_SAg_Proliferation: Cell Proliferation Assessment in the BioMAP Diversity Plus: SAg Assay (AID 2283095); conditions: primary human HUVEC with PBMC;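 note: relative cell number as total protein by SRB absorbance in sub-confluent culture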
Procedure, shortened: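 Absorbance of sulforhodamine B at 560 nm reports total protein in a human vascular endothelial/PBMC co-culture after 96 h chemical exposure. Gain or loss of signal is fitted in both directions against DMSO.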

[19] = BSK_SAg_SRB: Viability Assessment in the BioMAP Diversity Plus: SAg Assay (AID 2283096); conditions: primary human HUVEC with PBMC;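 note: cells read one day after compound addition; hits may be either gain or loss of signal compared with DMSO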
Procedure, shortened: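 This overt-cytotoxicity endpoint quantifies protein in human endothelial/PBMC co-cultures at 24 h using SRB absorbance (560 nm) after trichloroacetic acid fixation. Values reflect signal change from the DMSO negative control, fitted bidirectionally.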

[20] = target: human CYP19A1, CYP19A1 (gene 1588) (UniProt P11511); assay: NVS_ADME_hCYP19A1: NovaScreen (NVS) CYP450-related Enzyme Activity (ADME) Assay for human CYP19A1 (AID 2283098; active = hit-call score of the fitted dose curve at least 0.9, where 1 is the maximum)
Procedure, shortened: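 Compounds were first screened at 10 uM in duplicate against purified enzyme, with a fluorogenic substrate and fluorescence intensity detection after 0.5 h. Inhibition appears as reduced signal against acetonitrile control.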

Measured: outcome

Chain of Tumor necrosis factor (Homo sapiens) (P01375 whole entry, looked up): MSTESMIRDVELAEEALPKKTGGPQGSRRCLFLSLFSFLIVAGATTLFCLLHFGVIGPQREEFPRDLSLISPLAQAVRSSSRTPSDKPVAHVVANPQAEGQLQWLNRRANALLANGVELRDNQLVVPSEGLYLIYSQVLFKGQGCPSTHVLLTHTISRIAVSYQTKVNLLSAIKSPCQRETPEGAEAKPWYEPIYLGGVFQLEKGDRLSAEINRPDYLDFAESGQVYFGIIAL
Chain of E-selectin (Homo sapiens) (P16581 whole entry, looked up): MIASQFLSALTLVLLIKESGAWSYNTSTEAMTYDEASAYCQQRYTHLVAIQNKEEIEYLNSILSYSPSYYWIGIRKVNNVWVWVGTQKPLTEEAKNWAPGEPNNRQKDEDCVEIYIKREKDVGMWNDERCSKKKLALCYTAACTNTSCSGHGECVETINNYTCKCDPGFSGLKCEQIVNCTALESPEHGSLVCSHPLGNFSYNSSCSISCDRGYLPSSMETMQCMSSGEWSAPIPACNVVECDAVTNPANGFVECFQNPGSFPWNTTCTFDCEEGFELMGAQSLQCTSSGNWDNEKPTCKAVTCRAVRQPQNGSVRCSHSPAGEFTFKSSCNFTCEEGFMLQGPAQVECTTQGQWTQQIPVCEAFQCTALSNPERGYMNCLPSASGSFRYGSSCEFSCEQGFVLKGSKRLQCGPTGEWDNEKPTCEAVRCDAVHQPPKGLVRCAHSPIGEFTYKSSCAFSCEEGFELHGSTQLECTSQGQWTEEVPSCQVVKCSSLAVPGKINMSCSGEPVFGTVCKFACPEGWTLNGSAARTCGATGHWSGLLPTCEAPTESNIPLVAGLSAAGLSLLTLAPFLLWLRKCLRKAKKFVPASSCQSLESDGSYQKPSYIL
Chain of human CYP19A1, CYP19A1 (gene 1588) (P11511 whole entry, looked up): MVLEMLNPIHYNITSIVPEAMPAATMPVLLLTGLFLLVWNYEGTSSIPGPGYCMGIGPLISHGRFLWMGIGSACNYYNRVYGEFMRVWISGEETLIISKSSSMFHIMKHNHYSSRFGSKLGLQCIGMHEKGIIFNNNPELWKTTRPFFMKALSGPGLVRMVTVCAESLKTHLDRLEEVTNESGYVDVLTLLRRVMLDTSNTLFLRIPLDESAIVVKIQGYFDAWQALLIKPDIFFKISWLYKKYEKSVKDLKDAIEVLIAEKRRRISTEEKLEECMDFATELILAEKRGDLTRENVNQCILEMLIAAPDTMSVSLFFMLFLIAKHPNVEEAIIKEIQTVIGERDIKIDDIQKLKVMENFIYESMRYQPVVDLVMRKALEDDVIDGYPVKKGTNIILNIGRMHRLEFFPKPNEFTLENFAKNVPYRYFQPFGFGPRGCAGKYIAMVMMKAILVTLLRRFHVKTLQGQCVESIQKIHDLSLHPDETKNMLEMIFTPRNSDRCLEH

c1ccc(-c2ccccn2)nc1
not listed: [20]
inactive: all other assays above

O=Nc1ccc(O)cc1
not listed: [20]
inactive: all other assays above

CC(CC=O)CCCC(C)(C)O (stereo not drawn)
inactive: [20]

CCO[Si](C)(OCC)OCC
not listed: [20]
inactive: all other assays above

O=c1c2ccccc2oc2ccccc12
not listed: [20]
inactive: all other assays above

CC(=O)[C@H]1[C@H](C#N)C[C@H]2[C@@H]3CC=C4C[C@@H](O)CC[C@]4(C)[C@H]3CC[C@@]21C
inactive: [20]
